The text below walks through data of PubChem BioAssay (NCI).

Molecules are shown by their SMILES. The panel holds about 83,000 compounds, 20% with a hit somewhere; the sample as a whole holds those more often.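 For each line, cells grew in 96-well plates with the test compound present at a single concentration for 48 hours.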 Calls of active or inactive are those of the source. Rule for the calls: active = growth percent below 10; inactive = the rest.

The first test has as its system MDA-MB-435 melanoma. Nature of the test: NCI-60 one-dose screen, 48 h (100 = growth as untreated, 0 = no growth, -100 = all killed). The note with it: 10 µM unless noted.
Regarding `c1csc(-c2[nH]nc3c2CCc2ccccc2-3)c1`, the growth is 104% (inactive).
Same read-out and setting: the result for `C1=C(c2ccccc2)c2ccccc2C1` reads 93.1% (inactive); that for `O=[N+]([O-])c1ccc(C(Br)c2ccc([N+](=O)[O-])cc2)cc1`, 64.8% (inactive); that for `COc1cccc2c1C(=O)c1c(O)c3c(c(O)c1C2=O)C[C@@](O)(C(=O)CO)C[C@@H]3OC1CC(OC(C)=O)C(OC(C)=O)C(C)O1` (some centres undefined), 7.04% (active).
Take `OC(Cc1cc(CC(O)(C(F)(F)F)C(F)(F)F)nc(CC(O)(C(F)(F)F)C(F)(F)F)c1)(C(F)(F)F)C(F)(F)F`: the growth was 0.574% (active).
The same measure, in the same setting: the result for `CCCCCCCCCCCCCCCCSC(=NCC)NCC` reads -89.7% (active); that for `Cc1ccccc1NC(=O)Cc1csc2[n+]1C(=O)/C(=C/c1ccc([N+](=O)[O-])cc1)S2`, 97.5% (inactive).
On the same count and under the same terms, then `CN(C)CCN(C)CC(C)(C)C(=O)/C=C/c1ccc(Cl)c(Cl)c1`, with -96.5% [100 µM] (active); and `CC(=O)C1Cc2ccccc2C1=O` (centres undefined), with 103% (inactive); and `Oc1c(Cl)cc(Cl)cc1C=NCC1CCC(CN=Cc2cc(Cl)cc(Cl)c2O)CC1` (centres undefined), with 88.8% (inactive).
Still for that read-out and setting: then `Clc1ccc(-n2ncc3c(NCCCN4CCOCC4)ncnc32)cc1`, with 98.9% (inactive); and `O=C1CSC(=S)N1Cc1cccnc1`, with 37% (inactive).
As for `CCN(CC)CCNC(Cc1ccccc1)c1ccc(OCc2ccccc2)cc1` (centres undefined), the growth was 26.7% (inactive).
The same measure, in the same setting: then `O=Nc1ccc2ccccc2c1O`, with -73.9% (active).
On to `CCOC(=O)/C(=C\c1ccc2ccccc2c1)P(=O)(OCC)OCC`, for which the growth is 24% (inactive).
The same measure, in the same setting: the result for `Cc1ccc2cccc(OC(=O)Nc3cccc(C(F)(F)F)c3)c2n1` reads 91.3% (inactive); that for `N#CC(I)CS(=O)(=O)c1ccccc1` (centres undefined), 109% (inactive); that for `CC(C)(C)c1ccc(CCO)cc1`, 89% (inactive).
For the molecule `CCCOS(=O)(=O)c1ccccc1`, the growth was 101% (inactive).
Still for that read-out and setting: then `CCC(C)(O)Cc1ccc(Cl)cc1` (centres undefined), with 101% (inactive).
In the case of `CN(C)c1ccc(C(C#N)(c2ccccc2)c2ccc(N(C)C)cc2)cc1`, the growth is 84.2% (inactive).
The same measure, in the same setting: the result for `O=[N+]([O-])CC(O)c1ccccc1` (centres undefined) reads 91.1% (inactive); that for `CCOC(=O)C1=NN(c2ccccc2)C(=O)/C1=C\N1C(=O)/C(=C/c2cccc(O)c2)SC1=S`, 109% (inactive); that for `O=C(CCl)N1c2ccccc2Sc2c1ccc1ccccc21`, 80.2% (inactive).
As to `CCc1oc2ccccc2c1C(=O)c1cc(Br)c(O)c(Br)c1`, the growth was -11.1% (active).
The same measure, in the same setting: then `Cc1cc(C)c([I+]c2c(C)cc(C)cc2C)c(C)c1`, with -81.2% (active); and `CC1(C)N=c2cc3c(cc2N1c1ccc(Cl)cc1)=Nc1ccccc1N3c1ccc(Cl)cc1`, with 77.9% (inactive).
Same read-out and setting: the result for `O=C(Nc1ccc(Cl)c(Cl)c1)Nc1ccccc1O` reads 76.2% (inactive); that for `O=C1/C(=C/c2ccccc2)CCC/C1=C\c1ccccc1`, 13.2% (inactive).
Still for that read-out and setting: then `CN=C(N)N/N=C(\C)c1ccc2c(c1)Cc1ccccc1-2`, with -73.1% (active).
On to `CCCCCCCCc1cc(Cl)c(O)c(Cl)c1`, for which the growth was 102% (inactive).
Same read-out and setting: then `CC1(O)CCCCCC1`, with 103% (inactive).
On the same count and under the same terms, the result for `CCN1/C(=C/C(C)=C/c2sc3ccc4ccccc4c3[n+]2CC)Sc2ccc3ccccc3c21` reads -97.2% (active).
Still for that read-out and setting: then `CC(O)C(O)C(O)C(O)C(O)C(=O)NNc1ccccc1` (centres undefined), with 86.4% (inactive); and `Cc1nn(CCO)c(C)c1N=[N+]([O-])c1c(C)nn(CCO)c1C`, with -25.4% (active).
In the case of `CCCCN(CCCC)CCCCCCCCCCO`, the growth is 107% (inactive).
The same measure, in the same setting: then `C/C(=N\NC(=S)N1CC2CCC(CC2)C1)c1ccccn1`, with 11.5% (inactive).

A further test concerns SW-620 colon. The test is described as above. The conditions noted are these: 10 µM unless noted.
With `c1csc(-c2[nH]nc3c2CCc2ccccc2-3)c1`, the growth is 106% (inactive).
Same read-out and setting: then `C1=C(c2ccccc2)c2ccccc2C1`, with 97.8% (inactive).
As for `O=[N+]([O-])c1ccc(C(Br)c2ccc([N+](=O)[O-])cc2)cc1`, the growth was 11.1% (inactive).
Still for that read-out and setting: the result for `COc1cccc2c1C(=O)c1c(O)c3c(c(O)c1C2=O)C[C@@](O)(C(=O)CO)C[C@@H]3OC1CC(OC(C)=O)C(OC(C)=O)C(C)O1` (some centres undefined) reads 3.7% (active); that for `OC(Cc1cc(CC(O)(C(F)(F)F)C(F)(F)F)nc(CC(O)(C(F)(F)F)C(F)(F)F)c1)(C(F)(F)F)C(F)(F)F`, 14.6% (inactive).
The same measure, in the same setting: then `CCCCCCCCCCCCCCCCSC(=NCC)NCC`, with -71.7% (active); and `Cc1ccccc1NC(=O)Cc1csc2[n+]1C(=O)/C(=C/c1ccc([N+](=O)[O-])cc1)S2`, with 107% (inactive).
On the same count and under the same terms, then `CN(C)CCN(C)CC(C)(C)C(=O)/C=C/c1ccc(Cl)c(Cl)c1`, with -81.1% [100 µM] (active); and `CC(=O)C1Cc2ccccc2C1=O` (centres undefined), with 101% (inactive); and `Oc1c(Cl)cc(Cl)cc1C=NCC1CCC(CN=Cc2cc(Cl)cc(Cl)c2O)CC1` (centres undefined), with 116% (inactive).
For `Clc1ccc(-n2ncc3c(NCCCN4CCOCC4)ncnc32)cc1`, the growth was 104% (inactive).
On the same count and under the same terms, then `O=C1CSC(=S)N1Cc1cccnc1`, with 17% (inactive); and `CCN(CC)CCNC(Cc1ccccc1)c1ccc(OCc2ccccc2)cc1` (centres undefined), with 77.2% (inactive); and `O=Nc1ccc2ccccc2c1O`, with 61.8% (inactive).
`CCOC(=O)/C(=C\c1ccc2ccccc2c1)P(=O)(OCC)OCC`: the growth is 2.35% (active).
On the same count and under the same terms, the result for `Cc1ccc2cccc(OC(=O)Nc3cccc(C(F)(F)F)c3)c2n1` reads 58% (inactive).
Still for that read-out and setting: then `N#CC(I)CS(=O)(=O)c1ccccc1` (centres undefined), with 26.3% (inactive); and `CC(C)(C)c1ccc(CCO)cc1`, with 114% (inactive); and `CCCOS(=O)(=O)c1ccccc1`, with 101% (inactive).
As to `CCC(C)(O)Cc1ccc(Cl)cc1` (centres undefined), the growth was 99.4% (inactive).
The same measure, in the same setting: the result for `CN(C)c1ccc(C(C#N)(c2ccccc2)c2ccc(N(C)C)cc2)cc1` reads 43.3% (inactive).
On the same count and under the same terms, the result for `O=[N+]([O-])CC(O)c1ccccc1` (centres undefined) reads 105% (inactive).
Regarding `CCOC(=O)C1=NN(c2ccccc2)C(=O)/C1=C\N1C(=O)/C(=C/c2cccc(O)c2)SC1=S`, the growth was 97.6% (inactive).
As for `O=C(CCl)N1c2ccccc2Sc2c1ccc1ccccc21`, the growth is 11.1% (inactive).
Same read-out and setting: then `CCc1oc2ccccc2c1C(=O)c1cc(Br)c(O)c(Br)c1`, with 61.4% (inactive).
In the case of `Cc1cc(C)c([I+]c2c(C)cc(C)cc2C)c(C)c1`, the growth was -40.1% (active).
Still for that read-out and setting: then `CC1(C)N=c2cc3c(cc2N1c1ccc(Cl)cc1)=Nc1ccccc1N3c1ccc(Cl)cc1`, with 53.5% (inactive).
Still for that read-out and setting: the result for `O=C(Nc1ccc(Cl)c(Cl)c1)Nc1ccccc1O` reads 90.1% (inactive).
The same measure, in the same setting: the result for `O=C1/C(=C/c2ccccc2)CCC/C1=C\c1ccccc1` reads 22% (inactive).
With `CN=C(N)N/N=C(\C)c1ccc2c(c1)Cc1ccccc1-2`, the growth is -88.9% (active).
The same measure, in the same setting: the result for `CCCCCCCCc1cc(Cl)c(O)c(Cl)c1` reads 117% (inactive); that for `CC1(O)CCCCCC1`, 100% (inactive).
Still for that read-out and setting: the result for `CCN1/C(=C/C(C)=C/c2sc3ccc4ccccc4c3[n+]2CC)Sc2ccc3ccccc3c21` reads -94.2% (active).
Same read-out and setting: then `CC(O)C(O)C(O)C(O)C(O)C(=O)NNc1ccccc1` (centres undefined), with 75.6% (inactive); and `Cc1nn(CCO)c(C)c1N=[N+]([O-])c1c(C)nn(CCO)c1C`, with -61.2% (active).
In the case of `CCCCN(CCCC)CCCCCCCCCCO`, the growth is 103% (inactive).
In the case of `C/C(=N\NC(=S)N1CC2CCC(CC2)C1)c1ccccn1`, the growth is 14.3% (inactive).
